D3 ag – D3 dopamine receptor (human) agonism. 410,000 tested, 0.58% active. max activation, %. D3R DiscoveRx beta-arrestin cells, luminescence, 90 min. P35462; in the data active = max activation above about 30%; note: 0% is about no effect
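Cells at 1500/well, incubated overnight, then treated with pinned compounds (dopamine as control) for 90 min at 37 degrees C. DiscoveRx reagent added for 30 - 60 minutes at room temperature; luminescence read.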
DRD3 antagonist – antagonists of human D3 dopamine receptor | D3R cells, DiscoveRx beta-arrestin luminescence, antagonist mode; stronger effect = lower value | 360,000 tested, 2.5% active | P35462 | AID 652054 | max response, negative = inhibition, %; in the data active = max response below about -50%; inconclusive = no clear call, values can overlap the other calls; note: % is set by controls: 0 for no effect and ±100 for the full control effect
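Cells plated overnight at 1500 cells/well, then exposed to library compounds with dopamine controls for 90 minutes at 37 degrees C. DiscoveRx reagent added for 30–60 minutes at room temperature; luminescence read, quantitative HTS format.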
D1 antag – human D1 dopamine receptor antagonism. activity change, negative = inhibition, % at 10 µM. 360,000 tested, 3.2% active. HEK293 TREx D1 cells, calcium flux, dopamine EC80; stronger effect = lower value. P21728. AID 504652; in the data active = activity change below about -30%; note: % is set by controls: 0 for no effect and ±100 for the full control effect
Target sequence (P21728 whole entry, looked up): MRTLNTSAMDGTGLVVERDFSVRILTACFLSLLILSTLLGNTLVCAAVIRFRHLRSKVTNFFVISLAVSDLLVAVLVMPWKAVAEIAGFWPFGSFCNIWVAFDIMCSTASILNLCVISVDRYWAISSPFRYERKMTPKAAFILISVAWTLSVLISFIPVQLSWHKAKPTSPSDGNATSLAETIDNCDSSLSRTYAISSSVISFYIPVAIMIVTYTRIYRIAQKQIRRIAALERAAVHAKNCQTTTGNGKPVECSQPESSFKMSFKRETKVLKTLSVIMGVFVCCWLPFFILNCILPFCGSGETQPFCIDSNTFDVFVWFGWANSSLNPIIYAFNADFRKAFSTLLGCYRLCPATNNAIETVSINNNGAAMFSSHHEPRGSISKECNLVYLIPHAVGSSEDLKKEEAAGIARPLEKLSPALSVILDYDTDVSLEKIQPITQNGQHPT
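After overnight tetracycline induction at 30 C, force-coupled D1 HEK293 cells took up a no-wash calcium dye at room temperature. Compounds were added and monitored 180 s, and the response to EC80 dopamine was then recorded.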
D1 agonist – agonists of human D1 dopamine receptor; P21728; activation, % at 2 µM; HEK293 T-REx D1 cells, calcium flux, agonist mode; 360,000 tested, 1% active; in the data active = activation above about 30%; note: 0% is about no effect
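Agonism was scored from calcium flux recorded over 180 s (1 read/s) after pintool compound addition, following a 10-cycle baseline. Cells were inducible force-coupled HEK293 TREx D1, plated overnight at 30 C and loaded with no-wash calcium dye.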
D1 potentiator – human D1 dopamine receptor positive modulation. HEK293 TREx D1 cells, calcium flux, dopamine EC20 potentiation. 360,000 tested, 0.036% active. potentiation, % at 10 µM. AID 504651. P21728; in the data active = potentiation above about 30%; note: 0% is about no effect
An asterisk follows results filed as active; ? = inconclusive; · = no result given. Sampled rows, rich in hits. Any-hit rate of the full collection: about 6%.

SMILES | D3 ag | DRD3 antagonist | D1 antag | D1 agonist | D1 potentiator
COCC(C)Nc1ncnc2c1cnn2-c1ccc(C)c(C)c1 (centres undefined) | 10 | · | -26 | -3 | -2
Cc1cccc(C(=O)OCC(=O)NC(=O)NC2CCCCC2)c1 | 3 | -117* | · | · | ·
COc1ccc(-c2csc(NS(=O)(=O)c3ccc([N+](=O)[O-])cc3)n2)cc1 | -17 | -12 | -31* | -1 | -11
CC(=O)Nc1ccc(S(=O)(=O)NNc2ccc([N+](=O)[O-])cc2)cc1 | 2 | 9 | -10 | 8 | 0
Cc1cc(C)c2c(n1)SCCN2C(=O)Nc1ccc(C(=O)Nc2ccc(C(C)C)cc2)cc1 | 3 | · | -15 | 4 | -2
COC(=O)c1ccc(C2CC(=O)Nc3c2c(C)nn3-c2nc(C)cc(C)n2)cc1 (centres undefined) | -3 | · | 2 | -1 | 2
Cc1cc(C)nc(NCCC(=O)O)n1 | 4 | 6 | -58* | 9 | -8
COc1ccc(S(=O)(=O)N2CCC3CC2c2c(-c4ccc(C(F)(F)F)cc4)cccc23)cc1 (centres undefined) | 52* | 6 | · | · | ·
Cc1nn(C)cc1C(=O)/C=C/c1ccc([N+](=O)[O-])cc1 | -9 | ? | 5 | -2 | 3
CCC(=O)NC(c1cccs1)c1cc([N+](=O)[O-])c2cccnc2c1O (centres undefined) | -23 | -69* | 26 | 4 | 0
COc1ccccc1CN1CCC(CNS(=O)(=O)c2cc(-c3cc(C)no3)ccc2C)CC1 | -3 | -17 | -10 | 40* | -7
O=C(CSc1nc(=O)n(Cc2ccncc2)c2c1CCC2)Nc1cccc(F)c1 | 7 | · | · | -2 | 2
Cc1ccc(NC(=O)CSc2nc3nc(C)c(Br)cc3[nH]2)cc1F | 2 | 8 | -31* | 3 | -3
CC(=O)n1cc(N(C(=O)CCl)c2ccc(C)cc2)c2ccccc21 | -11 | -67* | -9 | 4 | -5
C#CCOCCOCCOCCNc1nc(N2CCN(C(=O)CCCCCCCCCCNC(=O)[C@H]([C@@H](C)CC)n3cc(CCCCCN)nn3)CC2)nc(N2CCN(C(=O)CCCCCCCCCCNC(=O)[C@@H]([C@H](C)CC)n3cc(CCCCCN)nn3)CC2)n1 | · | · | 28 | 8 | 22
Cc1ccc(-c2cccc(C3CC=CC4C3C(=O)N(Cc3ccccc3)C4c3cc(C)ccc3F)c2)cc1 (centres undefined) | 10 | 0 | -66* | 2 | -10
C/C(=N\NC(=S)NCc1ccccc1)c1ccc(C#N)cc1 | 1 | -15 | -33* | 0 | -1
CC1=C(c2ccc(C)c(C)c2)S(=O)(=O)N=C1N1CCC(C(=O)NC(C)Cc2ccco2)CC1 (centres undefined) | -3 | · | -32* | 0 | -2
COc1ccccc1NS(=O)(=O)c1ccc(C)c(C(=O)NC2CCN(Cc3ccccc3)CC2)c1 | -13 | ? | -6 | 4 | -5
Cc1cc(=O)[nH]c(N=N/C(=N/Nc2ccccc2C)c2ccccc2)n1 | -3 | ? | -11 | -2 | -5
Cc1cc(C(=O)N2CCCC(C(=O)c3ccc(Cl)cc3C)C2)no1 (centres undefined) | -5 | -1 | -35* | 1 | 7
O=C(Cc1cccs1)Nc1cccc(-c2nc3cc4ccccc4cc3[nH]2)c1 | 14 | 11 | -38* | 0 | -5
COc1ccc(C(=O)C(OC(=O)c2ccccc2)c2ccccc2)cc1 (centres undefined) | -2 | 12 | -9 | 1 | -3
O=C(Nc1cccc([N+](=O)[O-])c1)C1CCN(C(=O)Cc2ccccc2)CC1 | -19 | ? | -30* | 7 | -3
COC(=O)C1=NN(c2ccc(C)cc2)C2C(=O)N(c3ccccc3OC)C(=O)C12 (centres undefined) | -10 | -3 | -16 | 1 | -1
SMILES | D3 ag | DRD3 antagonist | D1 antag | D1 agonist | D1 potentiator
CCc1ccc(NC(=O)CC2C(=O)N(c3cccc(C)c3)C(=O)N2Cc2ccco2)cc1 (centres undefined) | -8 | · | -7 | 3 | -4
O=C(c1ccccc1)c1ccc(NCCCn2ccnc2)c([N+](=O)[O-])c1 | -6 | ? | -35* | 15 | -12
CSc1ccc(CN(C)C(=O)c2cccc(S(=O)(=O)NCc3ccccc3)c2)cc1 | -1 | 2 | -33* | 16 | -11
CCN(CC)c1ccc(C=Nc2ccccc2)c(O)c1 | -3 | -54* | -15 | 1 | -9
COc1ccc(C(=O)N2CCN(C3CCCCC3)CC2)c(OC)c1 | -2 | -86* | 22 | 4 | -2
O=C(CNC(=O)c1ccco1)OCC(=O)c1ccc(Cl)cc1 | 0 | 23 | -13 | 2 | 0
COc1cc(NC(=O)C(OC(=O)CNC(=O)c2ccccc2)c2ccccc2)c(OC)cc1Cl (centres undefined) | · | · | 3 | 1 | -1
Cc1ccc(NC(=O)CSc2nnc(-c3ccncc3)n2N)cc1C | 1 | -70* | -7 | 0 | -1
O=C(CSc1nc(-c2ccccc2)cn1-c1ccccc1F)Nc1ccc(F)cc1 | -6 | · | -19 | 5 | 3
CN1NC(=O)CC1c1ccccc1 (centres undefined) | -10 | -15 | · | · | ·
Cc1ccc(S(=O)(=O)Cn2nnnc2C(C(C)C)N2CCN(Cc3ccco3)CC2)cc1 (centres undefined) | -31 | -59* | -7 | 0 | -2
Cc1ccc(Sc2c(C)nn(C(=O)COc3ccccc3)c2C)cc1 | -7 | · | -10 | 21 | -3
COCCCNC(=O)CSc1nc2c(sc(=S)n2-c2cc(Cl)ccc2OC)c(=O)[nH]1 | 5 | 24 | 13 | 1 | -1
CCOC(=O)C1CCN(Cc2ccc(Cl)c(Cl)c2)CC1 | -38 | -85* | 0 | 3 | 1
C[C@]12CC[C@@H]3c4ccc(O)cc4C[C@@H](CCCCCCCCCS(=O)CCCC(F)(F)C(F)(F)F)[C@H]3[C@@H]1CC[C@@H]2O (some centres undefined) | 4 | · | · | · | ·
O=C(CNC(=O)c1ccccc1Cl)OC(C(=O)Nc1cc(C(F)(F)F)ccc1Cl)c1ccccc1 (centres undefined) | · | · | -5 | 5 | -3
O=C(O)c1cccc(N/N=C/c2cc(Br)cc(Br)c2O)c1 | -7 | -64* | -7 | 2 | -4
Cc1ccc(C(=O)N2CCN(Cc3cc(=O)n4nc(-c5ccccc5)sc4n3)CC2)cc1 | -4 | · | -2 | 0 | 2
CN(CCCNC(=O)c1ccc(/C=N/O)nc1)CCCN(C)Cc1ccccc1 | -9 | -28 | -5 | 3 | -5
Cn1c(=O)c2c(ncn2CC(=O)OCC(=O)NNC(=O)c2ccc(Cl)cc2)n(C)c1=O | -24 | -124* | -1 | 4 | 1
COc1ccc(NC(=O)C2Cc3c(-c4cccc(NC(C)=O)c4)ccnc3O2)cc1 (centres undefined) | -7 | -58* | · | · | ·
O=C(COC(=O)C1CC(=O)N(C2CCCCC2)C1)c1ccc(F)cc1 (centres undefined) | -7 | -58* | -12 | 7 | -3
COC(=O)c1ccc(/C=C/c2ccc3cccc(OC(C)=O)c3n2)cc1 | -16 | -64* | 5 | 5 | 0
COc1ccc(Nc2ncc(C(=O)Nc3ccc(F)cc3F)c3ccccc23)cc1 | 5 | · | -26 | 4 | 1
Cc1cccc(N2CCN(CCNC(=O)C3COc4ccccc4C3)CC2)c1C (centres undefined) | 27 | · | -51* | 18 | -4
CCOc1ccccc1NC(=O)C1CCN(S(=O)(=O)Cc2ccccc2)CC1 | 3 | · | -20 | 0 | -3

Screens from PubChem.
